Measured values: ChEMBL document CHEMBL4888484, “Replenishing the malaria drug discovery pipeline: Screening and hit evaluation of the MMV Hit Generation Library 1 (HGL1) against asexual blood stage Plasmodium falciparum ,using a nano luciferase reporter read-out” (2022)
Among all 150,000 compounds or so, about 540 (0.36%) showed an effect of 50% or more. The full list was thinned out, with strong results kept by preference.

Tested on: Plasmodium falciparum
Test: Primary screen in NF54 nanoGlo assay, in single point, at 2uM, 72h; a lower Z score goes with more inhibition
Type: functional, Erythrocyte
Settings: timepoint 72 hour

SMILES | % Inhibition [%] | Z score
Cc1nn(C)c(Cl)c1-c1nc2c([nH]1)c(C)nn2C1CCCCC1 | 1 | -0.09
CC(C)CC(=O)N(Cc1nccn1Cc1ccc(Cl)cc1Cl)CC1CC1 | -8 | 0.76
CC[C@@H](c1ccccn1)n1cc(-c2cc(CN(C)C)cs2)nn1 | -6 | 0.72
Cn1cccc(C(=O)N2CCC(c3nnc(C(F)(F)F)o3)CC2)c1=O | -12 | 1.33
Cc1ccc(-c2n[nH]c3c2cnc2ccc(C)cc23)cc1 | -5 | 0.82
CCC(=O)N(Cc1cccc(F)c1)c1ccc(CC(=O)NCCN2CCCC2)cc1 | -2 | 0.24
Cc1cccc(CN2CCC[C@H](C(=O)c3ccc4c5c(cccc35)CC4)C2)n1 | 58 | -11.5
CCCCn1c(NC(=O)c2ccccc2)c(S(=O)(=O)c2ccc(C)cc2)c2nc3ccccc3nc21 | 0 | -0.03
CCC(=O)N(Cc1ccc(-c2ccc(Cl)cc2)o1)[C@H]1CCS(=O)(=O)C1 | 63 | -8.22
C[C@H](Nc1nc(N2CCCCC2)nc2ccccc12)c1ccccc1 | 40 | -5.78
COc1cccc(C(=O)N2CCN(C(=O)Cn3cc(Cl)cn3)CC2)c1 | -4 | 0.42
COc1ccc(-n2c(-c3sc(Nc4ccc(Cl)cc4)nc3C)nc3ccccc3c2=O)cc1 | -3 | 0.38
COc1ccc(CNc2nc(-c3nnc(-c4ccccc4)o3)nc3ccccc23)cc1 | 55 | -10.02
O=C(Nc1cccc(S(=O)(=O)NC2=NCCC2)c1)c1cc(Cl)c2c(c1)OCCCO2 | -11 | 1.51
COCCCN(CCC(=O)NCCc1ccccc1)C(=O)c1cc(C)oc1C | 2 | -0.18
CC(C)CC[C@@]1(C2CC2)NC(=O)N(Cc2ccc(C#N)cn2)C1=O | -14 | 2.83
CC(C)(C)c1cc(NC(=O)CCCc2ccccc2)n([C@H]2CCS(=O)(=O)C2)n1 | -2 | 0.38
Oc1c2c(nc3ccccc13)CCCCC2 | 25 | -3.15
Cc1ccc([C@H]2C=NN(c3ccc(Br)cc3)C2=O)cc1 | 76 | -2.14
Cc1cccc(C(NC(=O)[C@@H]2CCCO2)C(F)(F)F)c1 (stereo not given in full) | -6 | 0.81
Cc1cc(F)cc(NC(=O)N2CCCN(C(=O)C(F)(F)F)CC2)c1 | -11 | 1.45
COCCN1C[C@]2(CCCN(c3ccnc4ccc(C)cc34)C2)CCC1=O | -3 | 0.55
CC(C)c1nc(C(=O)Nc2[nH]nc(C3CC3)c2C#N)cs1 | -25 | 3.79
CC(C)(C)OC(=O)NCc1cccnc1NC(=O)Cc1ccoc1 | 10 | -1.94
Cc1ccc(C(=O)Nc2ccc(N3CCCN(C(=O)C4CCCC4)CC3)c(C(=O)N3CCCCC3)c2)cc1 | -4 | 0.58
